Assay [1] can be described thus: Caspase-3/7 induction in CHO-K1 cells by small molecules, qHTS assay (AID 1346980). Note: nearly all actives have a fitted effect of over 15% in size. Note: potency is the fitted concentration of half-maximal effect. In outline: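 Wild-type CHO-K1 cells exposed to compounds for 17hr at 37 C, 5% CO2. Caspase-3/7 activity then measured by Caspase-Glo 3/7 luminescence after 30min at room temperature.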
(qHTS replaces the single test concentration by a dilution series.)

Assay [2] is described as follows: Caspase-3/7 induction in HepG2 cells by small molecules, qHTS cell viability counter screen (AID 1346981). Note: nearly all actives have a fitted effect of over 30% in size. Note: potency is the fitted concentration of half-maximal effect. In outline: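 Multiplexed with the caspase-3/7 assay: HepG2 cells, 16 hr compound treatment, CellTiter-Fluor viability detection by fluorescence.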
In assay [3] the target is Cytochrome P450 2D6 (Homo sapiens) (UniProt P10635). As to the kind of experiment: Cytochrome P450 Family 2 Subfamily D Member 6 (CYP2D6) small molecule antagonists: luciferase reporter qHTS assay (AID 1671196). Note: nearly all actives have a fitted effect of over 50% in size. Note: potency is the fitted concentration of half-maximal effect. In short, it runs like this: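 Luminescence (RLU), read 20 min after detection reagent, indicated CYP2D6 conversion of proluciferin to luciferin during a 1 h NADPH-dependent reaction at room temperature.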

The target of assay [4] is Cytochrome P450 1A2 (Homo sapiens) (UniProt P05177). As to the kind of experiment: Cytochrome P450 Family 1 Subfamily A Member 2 (CYP1A2) small molecule antagonists: luciferase reporter qHTS assay (AID 1671199). Note: nearly all actives have a fitted effect of over 50% in size. Note: potency is the fitted concentration of half-maximal effect. In outline: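 CYP1A2 turnover of a luminogenic substrate was quantified after 1 h with NADPH regeneration at room temperature. Furafylline served as positive control.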

Assay [5] has as its target Nuclear receptor subfamily 1 group I member 2 (Homo sapiens) (UniProt O75469). As to the kind of experiment: Human pregnane X receptor (PXR) small molecule agonists, qHTS assay (AID 1346982). Note: nearly all actives have a fitted effect of over 35% in size. Note: potency is the fitted concentration of half-maximal effect. In short, it runs like this:
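We seeded PXR-Luc HepG2 cells in assay medium containing 5% charcoal-stripped FBS, added compounds 5 hr later, incubated 24 hr, and read luminescence with ONE-Glo reagent.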

Assay [6] has as its target Cytochrome P450 2C19 (Homo sapiens) (UniProt P33261). As to the kind of experiment: Cytochrome P450 Family 2 Subfamily C Member 19 (CYP2C19) small molecule antagonists: luciferase reporter qHTS assay (AID 1671197). Note: nearly all actives have a fitted effect of over 65% in size. Note: potency is the fitted concentration of half-maximal effect. In outline: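 CYP2C19 P450-Glo, 1536-well qHTS. Cpd + enzyme/proluciferin substrate 10 min RT; + NADPH regen, 37C 1 h; stop with luciferin detection reagent, 20 min RT, luminescence (RLU). Pos ctrl ketoconazole.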

For assay [7], the target named is Cytochrome P450 2C9 (Homo sapiens) (UniProt P11712). As to the kind of experiment: Cytochrome P450 Family 2 Subfamily C Member 9 (CYP2C9) small molecule antagonists: luciferase reporter qHTS assay (AID 1671198). Note: nearly all actives have a fitted effect of over 50% in size. Note: potency is the fitted concentration of half-maximal effect. In short, it runs like this:
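P450-Glo proluciferin substrate with CYP2C9 enzyme; 10 min RT preincubation, then NADPH regeneration 1 h at 37C; luciferin detection reagent 20 min RT, luminescence in relative luminescence units.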
(In general: A reporter such as luciferase makes a cellular process visible.)

The target in assay [8] is Nuclear receptor subfamily 1 group I member 2 (Rattus norvegicus) (UniProt Q9R1A7). As to the kind of experiment: Rat pregnane X receptor (rPXR) activation by small molecules, qHTS assay (AID 1346983). Note: nearly all actives have a fitted effect of over 20% in size. The following applies: rPXR luciferase reporter cells, One-Glo luminescence, 24 h; max activation: hits give high values. In short, it runs like this:
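Cell-based rPXR activation assay: rPXR cells, 2,000 per well, rested 5hr at 37 C, then exposed to compounds in DMSO for 24 hr at 37 C. Luciferase activity read by One-Glo luminescence after 30 min at room temperature.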

Inconclusive results are not listed. The source made the active and inactive calls. Calls come from the whole dose curve; as a rule, active = well fitted curve in the direction sought with a large enough effect in the repeat runs; inconclusive = weak or mixed curves; inactive = no such curve, though single readings can be large; an effect the other way counts as inactive or inconclusive.
% is set by controls: 0 for no effect and ±100 for the full control effect.

Sequence of Nuclear receptor subfamily 1 group I member 2 (Homo sapiens) (O75469 whole entry, looked up): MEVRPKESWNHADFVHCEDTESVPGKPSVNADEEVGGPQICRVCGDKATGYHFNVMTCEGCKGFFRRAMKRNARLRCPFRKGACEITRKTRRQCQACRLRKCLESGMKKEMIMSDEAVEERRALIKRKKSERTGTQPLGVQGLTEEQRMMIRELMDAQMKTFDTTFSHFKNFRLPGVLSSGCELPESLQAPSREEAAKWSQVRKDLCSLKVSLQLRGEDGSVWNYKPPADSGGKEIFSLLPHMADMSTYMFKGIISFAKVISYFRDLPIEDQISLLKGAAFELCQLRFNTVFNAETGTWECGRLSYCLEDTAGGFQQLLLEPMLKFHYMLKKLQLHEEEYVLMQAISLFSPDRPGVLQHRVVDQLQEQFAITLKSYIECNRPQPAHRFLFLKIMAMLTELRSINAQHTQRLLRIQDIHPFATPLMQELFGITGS
Sequence of Cytochrome P450 2C9 (Homo sapiens) (P11712 whole entry, looked up): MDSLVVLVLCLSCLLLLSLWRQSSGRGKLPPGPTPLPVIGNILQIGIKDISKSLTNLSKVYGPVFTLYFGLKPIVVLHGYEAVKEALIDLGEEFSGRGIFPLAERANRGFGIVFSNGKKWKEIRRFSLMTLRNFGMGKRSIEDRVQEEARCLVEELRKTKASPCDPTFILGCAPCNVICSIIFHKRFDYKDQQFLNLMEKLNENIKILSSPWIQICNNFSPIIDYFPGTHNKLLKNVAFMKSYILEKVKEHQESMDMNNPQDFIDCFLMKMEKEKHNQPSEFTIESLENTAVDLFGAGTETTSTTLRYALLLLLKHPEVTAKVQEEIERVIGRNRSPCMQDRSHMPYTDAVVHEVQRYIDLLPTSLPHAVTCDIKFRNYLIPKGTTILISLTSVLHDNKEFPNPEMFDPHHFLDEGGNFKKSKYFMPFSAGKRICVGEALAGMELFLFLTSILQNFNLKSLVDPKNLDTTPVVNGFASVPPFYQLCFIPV
Sequence of Cytochrome P450 2D6 (Homo sapiens) (P10635 whole entry, looked up): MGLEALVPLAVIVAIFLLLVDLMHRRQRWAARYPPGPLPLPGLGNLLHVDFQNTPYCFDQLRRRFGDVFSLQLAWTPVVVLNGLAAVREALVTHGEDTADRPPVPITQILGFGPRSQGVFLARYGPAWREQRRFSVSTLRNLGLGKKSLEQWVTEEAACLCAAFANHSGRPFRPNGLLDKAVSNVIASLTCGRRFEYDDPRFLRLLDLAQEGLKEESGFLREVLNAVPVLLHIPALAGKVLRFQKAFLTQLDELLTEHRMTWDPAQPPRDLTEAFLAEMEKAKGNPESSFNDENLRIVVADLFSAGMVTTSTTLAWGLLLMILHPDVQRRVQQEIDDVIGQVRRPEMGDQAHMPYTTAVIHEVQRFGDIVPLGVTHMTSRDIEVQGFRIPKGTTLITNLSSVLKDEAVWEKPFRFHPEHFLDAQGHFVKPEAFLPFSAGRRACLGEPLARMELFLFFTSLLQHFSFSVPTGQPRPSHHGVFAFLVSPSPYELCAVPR
Sequence of Cytochrome P450 1A2 (Homo sapiens) (P05177 whole entry, looked up): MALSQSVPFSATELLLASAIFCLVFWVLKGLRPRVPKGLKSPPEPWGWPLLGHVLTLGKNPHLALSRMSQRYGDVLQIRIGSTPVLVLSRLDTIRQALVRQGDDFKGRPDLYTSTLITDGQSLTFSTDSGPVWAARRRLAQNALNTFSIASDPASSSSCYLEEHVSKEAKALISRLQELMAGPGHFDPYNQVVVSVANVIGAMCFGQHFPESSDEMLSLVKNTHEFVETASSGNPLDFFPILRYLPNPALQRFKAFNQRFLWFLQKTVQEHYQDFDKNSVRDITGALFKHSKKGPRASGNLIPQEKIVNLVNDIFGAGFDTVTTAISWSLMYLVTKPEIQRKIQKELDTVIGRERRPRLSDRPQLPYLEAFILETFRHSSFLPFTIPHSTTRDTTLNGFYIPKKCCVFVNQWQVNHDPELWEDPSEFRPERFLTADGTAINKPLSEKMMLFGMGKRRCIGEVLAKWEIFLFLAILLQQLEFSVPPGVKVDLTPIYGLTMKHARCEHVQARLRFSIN
Sequence of Cytochrome P450 2C19 (Homo sapiens) (P33261 whole entry, looked up): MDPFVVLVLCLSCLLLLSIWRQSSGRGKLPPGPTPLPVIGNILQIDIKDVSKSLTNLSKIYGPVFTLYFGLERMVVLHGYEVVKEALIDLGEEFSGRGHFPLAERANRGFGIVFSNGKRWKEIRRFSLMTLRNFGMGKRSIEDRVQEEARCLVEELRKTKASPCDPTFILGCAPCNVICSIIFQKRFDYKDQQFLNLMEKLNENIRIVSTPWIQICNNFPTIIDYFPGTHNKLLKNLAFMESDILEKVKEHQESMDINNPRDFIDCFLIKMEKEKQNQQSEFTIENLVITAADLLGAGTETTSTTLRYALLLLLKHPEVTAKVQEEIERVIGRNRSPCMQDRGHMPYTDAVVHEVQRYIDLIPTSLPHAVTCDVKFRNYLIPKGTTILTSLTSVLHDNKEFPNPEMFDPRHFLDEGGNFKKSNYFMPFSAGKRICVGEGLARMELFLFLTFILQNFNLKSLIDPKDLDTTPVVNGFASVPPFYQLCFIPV
Sequence of Nuclear receptor subfamily 1 group I member 2 (Rattus norvegicus) (Q9R1A7 whole entry, looked up): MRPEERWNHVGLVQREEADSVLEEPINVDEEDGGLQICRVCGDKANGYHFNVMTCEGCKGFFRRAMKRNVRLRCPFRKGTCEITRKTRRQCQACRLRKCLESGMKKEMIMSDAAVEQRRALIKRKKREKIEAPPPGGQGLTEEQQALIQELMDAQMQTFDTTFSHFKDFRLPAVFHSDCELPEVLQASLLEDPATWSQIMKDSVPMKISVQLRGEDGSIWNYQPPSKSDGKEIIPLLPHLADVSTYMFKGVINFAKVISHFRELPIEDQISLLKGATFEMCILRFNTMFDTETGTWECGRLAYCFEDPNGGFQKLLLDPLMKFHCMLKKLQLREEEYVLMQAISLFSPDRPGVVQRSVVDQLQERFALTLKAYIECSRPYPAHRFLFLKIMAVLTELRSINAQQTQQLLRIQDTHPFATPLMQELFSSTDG

With `CSc1ccc(O)cc1C`, the Potency result in assay [1], in assay [2] and in assay [3] was “inactive” throughout. In assay [4], the Potency is 63.3 µM (active).

Regarding `CCc1cccc(C)c1N(C(=O)C(=O)O)C(C)COC` (stereo not given), the Potency entry in assay [1], in assay [2], in assay [5], in assay [6] and in assay [4] was “inactive” throughout.

As for `CN1CC[C@H](c2c(O)cc(O)c3c(=O)cc(-c4ccccc4Cl)oc23)[C@H](O)C1`, the Potency was 0.266 µM (active) in assay [1], 0.335 µM (active) in assay [2] and 0.106 µM (active) in assay [5]. The Potency result in assay [6] and in assay [4] was “inactive” throughout.

Take `COc1cc(OC)nc(NC(=O)NS(=O)(=O)Nc2ccccc2C(=O)N(C)C)n1`: the Potency entry in assay [1] and in assay [2] was “inactive” in each case. Also, the Potency was 43.3 µM (active) in assay [5], 39.9 µM (active) in assay [6], 31.7 µM (active) in assay [7] and 63.3 µM (active) in assay [4].

On to `CCC1(C)C(=O)N(Cl)C(=O)N1Cl` (stereo not given), for which the Potency entry in assay [1], in assay [2], in assay [5], in assay [6], in assay [7] and in assay [4] was “inactive” throughout.

On to `Nc1ccc(Cl)c([N+](=O)[O-])c1`, for which the Potency result in assay [1], in assay [2], in assay [3] and in assay [6] was “inactive” throughout. The Potency in assay [4] is 31.7 µM (active).

On to `CCSCC`, for which the Potency entry in assay [1], in assay [2], in assay [3], in assay [6], in assay [7] and in assay [4] was “inactive” throughout.

As to `CCN(CC)c1ccc(N=Nc2ccccc2)cc1`, the Potency entry in assay [1] is “inactive”. In addition, the Potency was 27.3 µM (active) in assay [2]; 1.37 µM (active) in assay [5]; 20 µM (active) in assay [6]; 10 µM (active) in assay [7]; 11.2 µM (active) in assay [4].

`O[Si](c1ccccc1)(c1ccccc1)c1ccccc1`: the Potency result in assay [1], in assay [3] and in assay [4] was “inactive” each time. In addition, the Potency in assay [5] is 27.3 µM (active); in assay [6] it was 0.502 µM (active); in assay [7], 0.564 µM (active).

Turning to `CC(C)C(=O)C(C)C`, the Potency result in assay [1], in assay [2], in assay [5], in assay [6], in assay [7] and in assay [4] was “inactive” each time.

In the case of `CN(C)CCOc1ccc(/C(=C(/CCCl)c2ccccc2)c2ccccc2)cc1`, the Potency is 51 µM (active) in assay [1], 57.2 µM (active) in assay [2], 52.8 µM (active) in assay [3] and 52.8 µM (active) in assay [6]. For the same compound, in assay [8], the max activation was -3.02% (inactive).

(Values after PubChem BioAssay (Tox21).)
